Records with an inconclusive call do not appear. Activity calls are given as the source filed them. The calls were made as follows: active = hit-call score of the fitted dose curve at least 0.9, where 1 is the maximum; inconclusive = response in the unintended direction; inactive = score below 0.9.
Each molecule was assayed against rat Thyrotropin Releasing Hormone Receptor (TRH), Trhr (gene 25570) (UniProt Q01717) (assay: NVS_GPCR_rTRH: NovaScreen (NVS) G Protein-Coupled Receptor Assay for rat Thyrotropin Releasing Hormone Receptor (TRH) (AID 2283329);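 also: hit means lower bound tracer signal versus DMSO baseline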).
Chain of rat Thyrotropin Releasing Hormone Receptor (TRH), Trhr (gene 25570) (Q01717 whole entry, looked up): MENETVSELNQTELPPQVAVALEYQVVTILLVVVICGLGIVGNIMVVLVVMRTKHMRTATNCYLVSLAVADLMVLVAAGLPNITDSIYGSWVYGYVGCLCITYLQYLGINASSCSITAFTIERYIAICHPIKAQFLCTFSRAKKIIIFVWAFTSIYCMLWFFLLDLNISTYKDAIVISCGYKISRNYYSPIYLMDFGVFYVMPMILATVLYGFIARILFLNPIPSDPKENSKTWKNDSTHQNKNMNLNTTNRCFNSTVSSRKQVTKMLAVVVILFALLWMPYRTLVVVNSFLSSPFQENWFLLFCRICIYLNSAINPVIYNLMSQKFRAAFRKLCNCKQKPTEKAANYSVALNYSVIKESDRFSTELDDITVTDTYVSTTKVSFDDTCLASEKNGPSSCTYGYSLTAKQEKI
Procedure: NVS_GPCR_rTRH is a biochemical, single-readout assay that uses extracted gene-proteins from Rat forebrain membranes in a tissue-based cell-free assay. Measurements were taken 4 hours after chemical dosing in a 48-well plate.NVS_GPCR_rTRH is one of one assay component(s) measured or calculated from the NVS_GPCR_rTRH assay. It is designed to make measurements of radioligand binding, a form of binding reporter, as detected with scintillation counting signals by Filter-based radiodetection technology.Data from the assay component NVS_GPCR_rTRH was analyzed into 1 assay endpoint. This assay endpoint, NVS_GPCR_rTRH, was analyzed in the positive analysis fitting direction relative to DMSO as the negative control and baseline of activity. Using a type of binding reporter, loss-of-signal activity can be used to understand changes in the binding as they relate to the gene Trhr. Furthermore, this assay endpoint can be referred to as a primary readout, because the performed assay has only produced 1 assay endpoint. To generalize the intended target to other relatable targets, this assay endpoint is annotated to the gpcr intended target family, where the subfamily is rhodopsin-like receptor.
Binding assays used specific radioligands (tritiated, iodinated) with non-radioactive competitive displacement ligands in agonist or antagonist protocols (as indicated) and various reference compounds and inhibitors to titrate specific binding to receptors and transporters. Most enzyme assays (CYPs, kinases, phosphatases, proteases, HDACs) used recombinant protein and specific substrates (fluorescence mostly, some colorimetric and radioactive) and inhibitors, followed by a biochemical separation of substrate and product. All assays for the biochemical HTS were initially run in duplicate at a single concentration (10 uM for CYP450 assays and 25 uM for all others). […] Each assay was run with positive and negative controls, and concurrent controls on every plate. The follow-up (secondary) screen tested active chemical-pairs in concentration series, as well as a few additional assays not tested in the primary screen, some selected negative inactives, and several cases re-run in the concentration series for confirmatory purposes.

Row | SMILES | outcome | AC50
1 | COc1ccc(C=O)cc1 | inactive | –
2 | CC(C)c1cccc(C(C)C)c1O | inactive | –
3 | C[C@]12CC[C@H](O)CC1=CC[C@@H]1[C@@H]2CC[C@]2(C)C(=O)CC[C@@H]12 | inactive | –
4 | O=c1[nH]c(=O)[nH]c(=O)[nH]1 | inactive | –
5 | ClCC(Cl)CCl | inactive | –
6 | O=C(OC1CCCCC1)c1ccccc1C(=O)OC1CCCCC1 | inactive | –
7 | C1CCC(NC2CCCCC2)CC1 | inactive | –
8 | COC(=O)c1sccc1S(=O)(=O)NC(=O)Nc1nc(C)nc(OC)n1 | inactive | –
9 | Oc1cccc2cccnc12 | inactive | –
10 | Cl/C=C/Cl | inactive | –
11 | CC(C)C1CCC(Cc2ccc(Cl)cc2)C1(O)Cn1cncn1 (stereo not drawn) | inactive | –
12 | C=C(C)C(=O)[O][Sn]([CH2]CCC)([CH2]CCC)[CH2]CCC | – | 20.3 µM (active)
13 | Cc1ccc2ccccc2c1C | inactive | –
14 | Clc1nc(Cl)nc(Cl)n1 | inactive | –
15 | O=[N+]([O-])c1ccc(O)c([N+](=O)[O-])c1 | inactive | –
16 | Cc1ccccc1C(=O)Nc1cccc(OC(C)C)c1 | inactive | –
17 | C[C@H]1CCCC(=O)CCC/C=C/c2cc(O)cc(O)c2C(=O)O1 | inactive | –
18 | COP(=O)(OC)O/C(=C\Cl)c1cc(Cl)c(Cl)cc1Cl | inactive | –
